Source: PubChem BioAssay (National Center for Advancing Translational Sciences (NCATS))
HCMV antiviral = qHTS Assay for inhibitors of the human cytomegalovirus (HCMV) | HFF cells, HCMV-luciferase reporter, 72 h; hits give low values | activity change, negative = inhibition, % at 57.5 µM | actives 4.5% (n = 410,000) | AID 1259415, 2018; in the data active = activity change below about -60%; inconclusive = no clear call, values can overlap the other calls; inactive = above about -39%
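HFF cells seeded 16 h at 37C, treated with compounds, infected with luciferase-reporter HCMV at MOI 1 PFU/cell; luciferase read at 72 h post infection, normalized to buffer-only and Salinomycin controls.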
HCV inh = qHTS Assay for Inhibitors of Hepatitis C Virus (HCV); actives 3.4% (n = 340,000); Potency, µM (series often up to 41.8 µM), for inactives: at the top dose activity change, negative = inhibition, usual class: inhibitors; AID 651820, 2012; Huh7.5.1 HCVcc-Cre infection, luciferase reporter, 44 h; note: potency is the fitted concentration of half-maximal effect
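Infectious HCVcc-Cre (~0.5 moi) was added to cells just after compound, with cells seeded 4 h earlier at 1,000 per well. Luciferase activity after 44 h culture reported infection; substrate was incubated 15 min at room temperature before reading.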
Pf growth 48h = Primary qHTS for delayed death inhibitors of the malarial parasite plastid, 48 hour incubation; P. falciparum luciferase growth in erythrocytes, 48 h; Potency, µM (doses to about 28.7 µM), for the others: at the top dose activity change, negative = inhibition, actives largely listed as inhibitors; actives 5.9% (n = 310,000); AID 504832, 2011; note: potency is the fitted concentration of half-maximal effect
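Firefly luciferase activity from engineered P. falciparum reports growth; inhibitors lower the luminescent signal. Cultures contained 2% hematocrit erythrocytes at 0.1% final parasitemia.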
Pf growth 96h = Primary qHTS for delayed death inhibitors of the malarial parasite plastid, 96 hour incubation. P. falciparum luciferase reporter growth, 96 h. Potency, µM (doses to about 28.7 µM), for inactives: at the top dose activity change, negative = inhibition, actives largely listed as inhibitors. actives 6.9% (n = 320,000). AID 504834, 2011; note: potency is the fitted concentration of half-maximal effect
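Luminescence readout: decreased luciferase signal marks inhibited growth of reporter-expressing P. falciparum in infected red cells (2% hematocrit, 0.05% parasitemia final), exposed to compound two generations (96 h, 37 C, 5% CO2).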
Numbers without * were called inactive; ! = not active in a repeat; [ ] = another dose, or the depositor's remark. Rows were chosen to be rich in hits. Some 13% of all compounds tested hit in one or more screens of this group. Unless noted, calls come from the whole dose curve; as a rule, active = well fitted inhibition curve with a large enough effect; inconclusive = small, poorly fitted or top-dose-only effect, or another doubt; inactive = no such curve, though single readings can be large or run the other way. % is set by controls: 0 for no effect and ±100 for the full control effect.

Screening CCOC(=O)Cn1c(=O)c2c(nc3n2CCN3c2ccc(CC)cc2)n(C)c1=O returned HCMV antiviral 5.
Cc1cccc(-n2nnnc2SCC(=O)NCC2(N3CCOCC3)CCCCC2)c1C was read as HCMV antiviral -6, HCV inh inconclusive, Pf growth 48h 12µM* and Pf growth 96h inconclusive.
Screening Cc1cc(C)cc(NS(=O)(=O)c2ccc3[nH]cc(C(=O)NC4CCCCC4)c(=O)c3c2)c1 returned HCMV antiviral 3.
COc1cccc(CNc2nc(-c3cccnc3)nc3ccccc23)c1 was read as HCMV antiviral -18, HCV inh inconclusive, Pf growth 48h -10% and Pf growth 96h inconclusive.
Screening Cc1ccc2[nH]c(-c3ccc(Cl)cc3)c(C#N)c2c1 returned HCMV antiviral 34.
Screening c1ccc(CCc2nc(-c3cccnc3)no2)cc1 returned HCMV antiviral 10, HCV inh 11µM*, Pf growth 48h 42% and Pf growth 96h inconclusive.
For CCC(C)(C)n1nnnc1C(c1ccc(C)cc1)N1CCN(Cc2ccc3c(c2)OCO3)CC1 (configuration not stated) the results were HCMV antiviral 1, HCV inh inconclusive, Pf growth 48h 15µM* and Pf growth 96h inconclusive.
For COc1ccc(C(=O)c2cn(CC(=O)Nc3ccc4c(c3)OCO4)c3ccc(OC)cc3c2=O)cc1 the results were HCMV antiviral -39.
For N#CCCN1CCN(C(=S)c2ccc(-c3cc(Cl)ccc3Cl)o2)CC1 the results were HCMV antiviral -27, HCV inh -15%, Pf growth 48h inconclusive and Pf growth 96h 5.2µM*.
Screening CCOc1ccc(-c2c(C)nn3c(C)c(C(=O)NCC(C)c4ccccc4)cnc23)cc1OCC (configuration not stated) returned HCMV antiviral -14.
Screening COC(=O)C1=C(c2ccccc2OCc2ccccc2)C[C@@H]2CC[C@H]1N2C(=O)NCc1ccc(Cl)cc1 returned HCMV antiviral -13, HCV inh 11µM*, Pf growth 48h 9.3µM* and Pf growth 96h inconclusive.
Cc1ccc(NC(=S)N/N=C/c2cccn2Cc2ccccc2F)cc1 was read as HCMV antiviral 11, HCV inh 5%, Pf growth 48h 9.3µM* and Pf growth 96h inconclusive.
`COc1ccc(C(=O)c2cn(CC(=O)Nc3ccc4c(c3)OCCO4)c3ccc(OC)cc3c2=O)cc1` gave HCMV antiviral -13.
Screening COc1nc(Nc2ccc(O)cc2)nc(OC(C(F)(F)F)C(F)(F)F)n1 returned HCMV antiviral inconclusive, HCV inh inconclusive and Pf growth 48h -10%.
Cc1ccc(Cn2c(SCc3ccc(C(=O)O)cc3)nc3cccnc32)cc1 was read as HCMV antiviral 19.
Screening Cc1cc(NC(=O)CSc2nnc(-c3ccccc3)n2Cc2ccco2)no1 returned HCMV antiviral -2, HCV inh -13%, Pf growth 48h inconclusive and Pf growth 96h inconclusive.
CCOC(=O)C(NC(=O)c1ccccc1Cl)(Nc1sc2c(c1C(N)=O)CCC2)C(F)(F)F (configuration not stated) was read as HCMV antiviral -30, HCV inh -3%, Pf growth 48h inconclusive and Pf growth 96h 4.1µM*.
CNC(=O)CSc1cn(CC(=O)N(C(C)C)C(C)C)c2ccccc12 was read as HCMV antiviral -1, HCV inh 11%, Pf growth 48h 1% and Pf growth 96h 10µM*.
`COc1ccc(N(CC(=O)N2CCc3ccccc3C2)S(C)(=O)=O)cc1` gave HCMV antiviral 11, HCV inh -6% and Pf growth 96h 5%.
`O=C(Cc1ccccc1)N/N=C/c1ccc(-c2ccc([N+](=O)[O-])cc2)o1` gave HCMV antiviral -61*, HCV inh -4%, Pf growth 48h 16% and Pf growth 96h 27%.
Screening CN1C(C(=O)Nc2cccc(O)c2)=CC(c2ccco2)=NS1(=O)=O returned HCMV antiviral -63*!, HCV inh -15%, Pf growth 48h 54% and Pf growth 96h 24%.
COc1ccc(N2CCN(CCCNC(=O)C(=O)c3c(C)[nH]c4ccccc34)CC2)cc1 was read as HCMV antiviral 0, HCV inh inconclusive, Pf growth 48h 5.2µM* and Pf growth 96h inconclusive.
N#C/C(=C\c1cccc2ccccc12)c1nn(-c2ccccc2)c(N)c1C#N was read as HCV inh -29%.
O=[N+]([O-])c1ccc(N2CCN(CCO)CC2)cc1Sc1ccccn1 was read as HCMV antiviral 16, HCV inh -1%, Pf growth 48h -28% and Pf growth 96h inconclusive.
For c1ccc(-c2cc(N3CCOCC3)nc3ccccc23)cc1 the results were HCMV antiviral -25, HCV inh inconclusive, Pf growth 48h 3% and Pf growth 96h -9%.
Screening COc1ccc(-c2csc(N3CCN(C(=O)c4ccco4)CC3)n2)cc1 returned HCMV antiviral inconclusive, HCV inh -26% and Pf growth 96h -7%.
For CC(C)Cn1nc(NC(=O)C2CCCO2)c2cc3ccccc3nc21 (configuration not stated) the results were HCMV antiviral -38, HCV inh -26%, Pf growth 48h inconclusive and Pf growth 96h inconclusive.
Cc1cccc(-n2c(SCC(=O)Nc3ccc(C)c(C)c3)nc3n[nH]c(C)c3c2=N)c1 was read as HCMV antiviral -28.
`O=C1CCCC2=C1C(c1ccccc1)C1C(=O)c3ccccc3C1=N2` (configuration not stated) gave HCMV antiviral 20, HCV inh inconclusive, Pf growth 48h -24% and Pf growth 96h -8%.
`Cc1onc(-c2ccccc2Cl)c1C(=O)NCCn1c(C)cc2ccccc21` gave HCV inh -15%, Pf growth 48h 13µM* and Pf growth 96h 10µM*.
For CCOc1cc(NC(=O)c2ccccn2)c(OCC)cc1NC(=O)c1cccc(C)c1 the results were HCMV antiviral inconclusive, HCV inh inconclusive, Pf growth 48h -20%[1.15 µM] and Pf growth 96h 12µM*.
COc1ccc(/C(N)=N/OC(=O)Cc2ccc(OC)c(OC)c2)cc1 was read as HCMV antiviral -90*, HCV inh inconclusive, Pf growth 48h inconclusive and Pf growth 96h inconclusive.
For CCCc1cc(=O)oc2c3c(cc(OCC(=O)N[C@@H](C)C(=O)O)c12)OC(C)(C)CC3 the results were HCMV antiviral -31, HCV inh 20%, Pf growth 48h -1% and Pf growth 96h -3%.
Screening CSc1nnc(CCCCCCCCc2nnc(SC)o2)o1 returned HCMV antiviral -3, HCV inh 7%, Pf growth 48h inconclusive and Pf growth 96h 13µM*.
CCOC(=O)C1CCCN(C(c2ccccn2)c2c(C)[nH]c3ccccc23)C1 (configuration not stated) was read as HCMV antiviral -87*, HCV inh 22%, Pf growth 48h 10% and Pf growth 96h inconclusive.
For COc1ccc(NC(=O)COc2ccc(/C=C/c3cc[n+](C)cc3)cc2OC)cc1 the results were HCMV antiviral -12, HCV inh 1%, Pf growth 48h 1.9µM* and Pf growth 96h -2%.
